Molecules are shown by their SMILES. Calls of active or inactive are those of the source.

For this experiment, the target named is Dihydroorotate dehydrogenase (quinone), mitochondrial (Plasmodium falciparum (isolate 3D7)) (UniProt Q08210). Description: inhibition of P. falciparum DHODH – biochemical, C-terminal His tag, absorbance 600 nm, primary screen (AID 1175).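 Also: recombinant parasite enzyme with a five histidine tag at its C terminus; test concentration not given here.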 The conditions noted are these: PfDHODH enzyme, DCIP absorbance 600 nm; higher = more signal, called active from +8 up or from −8 down.
Dihydroorotate dehydrogenase (quinone), mitochondrial (Plasmodium falciparum (isolate 3D7)), sequence (Q08210 whole entry, looked up): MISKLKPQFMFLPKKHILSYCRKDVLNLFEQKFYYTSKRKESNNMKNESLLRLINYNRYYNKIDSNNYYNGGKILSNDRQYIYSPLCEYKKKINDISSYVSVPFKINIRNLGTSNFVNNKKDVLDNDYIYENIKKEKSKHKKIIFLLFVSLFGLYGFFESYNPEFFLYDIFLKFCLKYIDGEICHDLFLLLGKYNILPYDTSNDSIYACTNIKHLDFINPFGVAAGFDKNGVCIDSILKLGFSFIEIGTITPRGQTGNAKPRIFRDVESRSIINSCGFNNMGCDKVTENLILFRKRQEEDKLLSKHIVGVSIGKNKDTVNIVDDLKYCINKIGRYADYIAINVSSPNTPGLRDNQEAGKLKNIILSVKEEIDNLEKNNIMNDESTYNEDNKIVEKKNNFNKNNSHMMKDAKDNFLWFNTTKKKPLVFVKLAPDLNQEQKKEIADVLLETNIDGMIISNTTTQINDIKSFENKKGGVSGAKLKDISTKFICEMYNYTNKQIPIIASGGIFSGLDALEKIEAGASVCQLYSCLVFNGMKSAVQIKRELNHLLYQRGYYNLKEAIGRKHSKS
With `O=C1O[C@@H](c2ccccc2)[C@@H](c2ccccc2)N2[C@@H](c3ccccc3OCCO)[C@]3(C(=O)Nc4ccc(C#CC5(O)CCCCCC5)cc43)[C@@H](C(=O)Nc3nc4ccccc4s3)[C@H]12`, the composite z-score is 0.18 (inactive). As for `COCCOC(=O)N1C(=O)[C@@]2(c3cc(C#CCNC(N)=O)ccc31)[C@H](c1ccc(OCCO)cc1)N1[C@H](c3ccccc3)[C@H](c3ccccc3)OC(=O)[C@H]1[C@@H]2C(=O)N1CCc2cc(OC)c(OC)cc2C1`, the composite z-score is -0.597 (inactive). With `CCOC(=O)C[C@H]1[C@H](OC(=O)c2ccc(C(=O)c3ccccc3)cc2)[C@@H](NC(=O)C2CCCCC2)c2cc(OCCCO)ccc2N1C(=O)c1ccccc1`, the composite z-score was -1.06 (inactive). Then `CC(C)=CCCC(C)=CC(O)C1C=CC2C(=O)N(c3ccccc3)C(=O)C2N1Nc1ccccc1` (stereo not given), with 0.0928 (inactive); and `COC(=O)[C@@]1(Cc2ccc(OC)cc2)[C@H]2c3cc(C(=O)N4CCCC4)n(CCc4c[nH]c5cc(F)ccc45)c3C[C@H]2CN1C(=O)c1ccccc1`, with 0.461 (inactive). Regarding `Cc1ccc(F)cc1S(=O)(=O)N[C@@H]1CCN(Cc2ccc(-c3ccccc3)cc2)C1`, the composite z-score is -0.427 (inactive).

Consider `COC(=O)[C@@]1(Cc2ccc(OC)cc2)[C@H]2c3cc(C(=O)N(C)C)n(Cc4c(OC)[nH]cc(C)c4=O)c3C[C@H]2CN1C(=O)c1ccccc1`, for which the composite z-score was -0.967 (inactive). With `[N-]=[N+]=Nc1ccccc1[C@H]1OC(c2ccc(OCCCO)cc2)=N[C@@]1(CCS(=O)(=O)c1ccccc1)C(=O)O`, the composite z-score was 0.737 (inactive). Regarding `COC(=O)c1ccc(C(O)C2C=CC3C(=O)N(C)C(=O)C3N2NC(=O)OC(C)(C)C)o1` (stereo not given), the composite z-score was -0.0658 (inactive). The result for `CC=CC(O)C1C=CC2C(=O)N(c3ccccc3)C(=O)C2N1Nc1ccc(C(C)C)cc1` (stereo not given) reads 0.784 (inactive); that for `O=C1C[C@@](C(=O)NC2CC2)(c2ccc([N+](=O)[O-])cc2)[C@@H](c2ccc(CO)cc2)N1CC12CC3CC(CC(C3)C1)C2`, 0.117 (inactive). Consider `COc1ccc(C(O)C2C=CC3C(=O)N(C)C(=O)C3N2Nc2ccccc2)cc1OCc1ccccc1` (stereo not given), for which the composite z-score was 0.669 (inactive). As for `[N-]=[N+]=NCc1ccccc1C[C@@]1(C(=O)N2CCOCC2)N=C(c2ccc(OCCCO)cc2)O[C@@H]1c1ccccc1CN=[N+]=[N-]`, the composite z-score is -0.346 (inactive). Regarding `CN1C(=O)C2C=CC(C(O)c3ccccn3)N(Nc3ccccc3)C2C1=O` (stereo not given), the composite z-score was 1.42 (inactive). The result for `COc1ccc(C#Cc2ccc3c(c2)[C@]2(C(=O)N3)[C@H](c3ccc(O)cc3)N3[C@H](c4ccccc4)[C@H](c4ccccc4)OC(=O)[C@H]3[C@@H]2C(=O)N2CCCCCCC2)cc1` reads -1.4 (inactive). Regarding `O=C1OCCC=C[C@H]2OC34C=CCN(Cc5ccccc5)C(=O)[C@H]3N(CCCCCO)C(=O)[C@@H]4C12` (stereo not given in full), the composite z-score is -1.12 (inactive).

For the compound `COC(=O)C(CC#Cc1ccc2c(c1)[C@]1(C(=O)N2)[C@H](C(=O)NC[C@H](O)c2ccccc2)[C@H]2C(=O)O[C@H](c3ccccc3)[C@H](c3ccccc3)N2[C@@H]1c1ccc(OCCO)cc1)C(=O)OC`, the composite z-score is -16.8 (active). As for `COCCOC(=O)N1C(=O)[C@@]2(c3cc(C#CCNC(N)=O)ccc31)[C@H](c1ccc(O)cc1)N1[C@H](c3ccccc3)[C@H](c3ccccc3)OC(=O)[C@H]1[C@@H]2C(=O)NC[C@H](O)c1ccccc1`, the composite z-score is 0.924 (inactive).

Turning to `COC(=O)[C@@]1(Cc2ccccc2)[C@H]2c3cc(C(=O)N4CCCC4)n(Cc4ccc(C)o4)c3C[C@H]2CN1C(=O)c1ccccc1`, the composite z-score is -0.376 (inactive). Then `COCC(=C=CC[C@H](O)c1ccc(OCCO)cc1)C[C@H](O)c1cc(Cl)cc(Cl)c1O`, with -4.37 (inactive).

Values taken from PubChem BioAssay.
